About 25,000 (6.9%) of roughly 360,000 compounds were called active. Roughly 9% stayed inconclusive and do not appear here. For the sample, actives were picked, then their nearest neighbours and some compounds at random. Values without a mark were called inactive. Calls follow the shape of the dose curve; as a rule, active = well fitted inhibition curve with a large enough effect; inconclusive = small, poorly fitted or top-dose-only effect; inactive = flat fitted curve, though single readings scatter.
The compounds below were run against Luciferin 4-monooxygenase (Photinus pyralis) (UniProt P08659) (assay: qHTS profiling assay for firefly luciferase inhibitor/activator using purifed enzyme and Km concentrations of substrates (counterscreen for miR-21 project)). Conditions: purified FLuc, luminescence inhibition; series mostly up to 57.5 µM; activity change, negative = inhibition: at the top concentration.
Luciferin 4-monooxygenase (Photinus pyralis), sequence (P08659 whole entry, looked up): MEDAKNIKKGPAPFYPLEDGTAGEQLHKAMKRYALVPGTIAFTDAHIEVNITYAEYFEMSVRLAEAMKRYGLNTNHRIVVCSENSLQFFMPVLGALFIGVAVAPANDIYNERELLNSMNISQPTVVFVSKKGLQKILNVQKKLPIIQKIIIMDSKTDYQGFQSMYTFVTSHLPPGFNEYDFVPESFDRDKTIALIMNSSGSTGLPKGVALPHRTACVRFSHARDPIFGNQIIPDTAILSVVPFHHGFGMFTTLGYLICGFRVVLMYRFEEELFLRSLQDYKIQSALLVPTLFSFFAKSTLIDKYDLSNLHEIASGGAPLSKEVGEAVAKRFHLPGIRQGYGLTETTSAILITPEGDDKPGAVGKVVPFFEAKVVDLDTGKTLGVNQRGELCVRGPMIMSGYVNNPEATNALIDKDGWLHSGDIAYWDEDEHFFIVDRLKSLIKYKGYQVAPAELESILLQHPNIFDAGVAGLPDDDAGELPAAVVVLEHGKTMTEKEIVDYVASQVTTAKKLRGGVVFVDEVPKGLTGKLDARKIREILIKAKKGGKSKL
Summary of the method: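 Purified P. pyralis luciferase (10nM final) with 10uM D-luciferin and 10uM ATP (Km levels) in 50mM Tris acetate pH 7.5, 10mM Mg acetate, 0.01% Tween-20, 0.05% BSA; qHTS 6-point titration, ~60 µM downward; luminescence read.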
With Cc1ccc(-c2cc(N)n(Cc3cccc(Cl)c3)n2)cc1 the “activity change, negative = inhibition” value was -7.16%.
Cn1c(CCN2CCCCCC2)nc2cc(NC(=O)Nc3ccccc3)ccc21 was tested, and the Potency was 21.3 µM (active).
With CC(C)(C)NC(=O)NCc1ccco1 the “activity change, negative = inhibition” value was -2.22%.
For COc1cc(OC)cc(C(=O)NCC(=O)N2CCCCCCC2)c1, the “activity change, negative = inhibition” value was 1.74%.
With CCN(CC(=O)NCc1ccc(Cl)cc1)C(=O)c1c(C)noc1C the “activity change, negative = inhibition” value was -12.6%.
CCOc1ccc(CNC(=O)c2cccc(Nc3nc4ccccc4n4nnnc34)c2)cc1OC was tested, and the “activity change, negative = inhibition” value was 0.0001%.
With O=C(CN1CCN(c2ccccn2)CC1)N1CCc2ccccc21 the “activity change, negative = inhibition” value was 5.78%.
In the case of Cn1c(CNc2nc(-c3ccccc3)cs2)nnc1SCC(=O)c1ccccc1, the “activity change, negative = inhibition” value was -0.577%.
C/C=C/C=C/C(=O)O was tested, and the “activity change, negative = inhibition” value was 3.4%.
CCc1c(C)sc(NC(=O)c2cccs2)c1C(N)=O was tested, and the Potency was 6.75 µM (active).
For COc1ccc(OCC(=O)Nc2ccc(NC(=O)c3ccco3)c(C)c2)cc1, the “activity change, negative = inhibition” value was -16.6%.
For Cc1cccc(-n2cc(CN3CCN(C(=O)c4ncn[nH]4)CC3)c(-c3cccc(F)c3)n2)c1, the Potency was 13.5 µM (active).
NCCCCCC(=O)N/N=C/c1ccc2nccnc2c1 was tested, and the “activity change, negative = inhibition” value was -0.587%.
For CCOC(=O)Cc1csc(NC(NC(=O)OCC)(C(F)(F)F)C(F)(F)F)n1, the “activity change, negative = inhibition” value was 0.679%.
With Cc1ccc(Cl)cc1NC(=O)Cc1ccc(-n2c(C)nc3cccnc32)cc1 the “activity change, negative = inhibition” value was -0.863%.
For O=S(=O)(c1ccc(Br)c2ccccc12)N1CCOCC1, the “activity change, negative = inhibition” value was 1.95%.
In the case of O=C1NN(c2ccccc2)C(=O)/C1=C/c1ccc(-c2cccc(C(=O)O)c2)o1, the Potency was 26.9 µM (active).
For COc1cccc(C(=O)NNC(=O)/C=C/c2ccccc2)c1, the “activity change, negative = inhibition” value was 0.538%.
Cc1ccc(N=Cc2c(O)n(-c3nccs3)c(=O)c3ccccc23)c(C)c1 was tested, and the “activity change, negative = inhibition” value was 6.42%.
O=C(CCN1C(=O)c2ccccc2C1=O)C1=NN[C@@H]2C(=O)N(c3ccc(F)cc3)C(=O)[C@H]12 was tested, and the “activity change, negative = inhibition” value was -0.377%.
In the case of CN(C(=O)c1ccccn1)c1nnc(-c2ccccn2)s1, the Potency was 3.38 µM (active).
With CCOc1ccc(C(C(=O)NC2CCCC2)N(C(=O)c2snc(C(N)=O)c2N)C2CCCC2)cc1 (configuration not stated) the “activity change, negative = inhibition” value was -1.43%.
For COc1ccc(Cl)cc1N(C)C(=O)c1cc2c(=O)oc3ccc(C)cc3c2s1, the “activity change, negative = inhibition” value was 0.493%.
COc1ccc(-c2cn3c(C)c(C(=O)Nc4cc(C)cc(C)c4)sc3n2)cc1 was tested, and the “activity change, negative = inhibition” value was -3.09%.
In the case of CCOC(=O)c1c(NC(=O)Cc2coc3ccc(CC)cc23)sc2c1CCC2, the “activity change, negative = inhibition” value was 3.62%.
With O=C(CC(O)(C(F)(F)F)C(F)(F)F)Nc1ccc(Cl)c(Cl)c1 the “activity change, negative = inhibition” value was 1.66%.
COc1ccccc1CNC(=O)C1CCN(C(=O)[C@@H]2Cc3ccccc3CN2)CC1 was tested, and the “activity change, negative = inhibition” value was -0.16%.
In the case of Cc1ccc(/C=N/NC(=O)C(NC(=O)c2ccccc2)c2n[nH]c(=O)c3ccccc23)cc1 (configuration not stated), the Potency was 19 µM (active).
Cc1ccccc1NC(=O)c1cc(S(=O)(=O)N2CCOCC2)cs1 was tested, and the “activity change, negative = inhibition” value was -0.63%.
CC(=O)Nc1cc(C(=O)NCc2ccc(F)cc2Cl)ccc1Sc1ccc(Cl)cc1 was tested, and the “activity change, negative = inhibition” value was -11.1%.
With Cc1cc(C)nc(NS(=O)(=O)c2ccc(N/C=C\C(=O)c3cccs3)cc2)n1 the “activity change, negative = inhibition” value was -7.27%.
With Cc1cc(/C=C2/SC(=O)N(CC(=O)N3CCCC3)C2=O)ccc1N1CCOCC1 the Potency was 16.9 µM (active).
With N/C(=N\OC(=O)N1c2ccccc2Sc2ccccc21)c1ccc(Br)cc1 the “activity change, negative = inhibition” value was -12.5%.
In the case of CC(C)Oc1ccc(/C=C(\NC(=O)/C=C/c2ccco2)C(=O)NCCc2nc3ccccc3[nH]2)cc1, the “activity change, negative = inhibition” value was 7.21%.
In the case of Cc1cccc(N2CCN(C3=C(c4ccccc4)C(=O)c4ccccc43)CC2)c1C, the “activity change, negative = inhibition” value was -7.51%.
In the case of CCOC(=O)c1c(NC(=O)c2cc(CC)on2)sc(C(C)=O)c1C, the “activity change, negative = inhibition” value was 0.398%.
In the case of COc1ccc(C2=NC(c3ccncc3)=Nc3ccc(Br)cc3N2)cc1, the “activity change, negative = inhibition” value was -16.1%.
With COc1cc(C(=O)Nc2ccc(OCc3cc(=O)n4ccc(C)cc4n3)cc2)cc(OC)c1OC the “activity change, negative = inhibition” value was -2.02%.
In the case of Cc1ccc(S(=O)(=O)NCCC(=O)NNC(=O)C2COc3ccccc3O2)cc1 (configuration not stated), the Potency was “inactive”.
For COC(=O)c1cc(NC(=O)c2ccco2)ccc1N1CCOCC1, the “activity change, negative = inhibition” value was -2.45%.
In the case of c1ccc2c(c1)C(=NC1CCCCC1)NC2=NC1CCCCC1, the “activity change, negative = inhibition” value was 1.79%.
With COc1cccc(OCCn2c(-c3ccc(Br)cc3)nc3ccccc3c2=O)c1 the “activity change, negative = inhibition” value was -7.08%.
For NS(=O)(=O)c1ccc2nc(NC(=O)C3=COCCO3)sc2c1, the Potency was 12 µM (active).
For Cc1ccc2nc(/C(C#N)=C\c3ccc(OC(=O)c4cccs4)cc3)[nH]c2c1, the “activity change, negative = inhibition” value was -3.56%.
With CCC(C)c1ccc2oc(-c3ccc(NC(=O)c4cc5ccccc5o4)cc3)nc2c1 (configuration not stated) the “activity change, negative = inhibition” value was -2.07%.
With CCOc1ccc(CNC(=O)Cn2cc3c(n2)-c2c(oc(C(=O)N4CCCC4)c2C)CC3)cc1 the “activity change, negative = inhibition” value was -0.775%.
For Cc1ccc(NC(=O)CCCNC(=O)c2ccc(Cl)cc2)cc1S(=O)(=O)N1CCCCC1, the “activity change, negative = inhibition” value was -1.07%.
For CCOC(=O)c1cnc(Nc2nc3ccccc3o2)nc1CSC(=S)N1CCCCC1, the Potency was 9.53 µM (active).
For CC1=C(c2ccc(C)c(C)c2)S(=O)(=O)NC1=NCc1ccccc1Cl, the “activity change, negative = inhibition” value was 1.46%.
For O=S(=O)(Nc1ccc2cn[nH]c2c1)c1ccccc1, the “activity change, negative = inhibition” value was -3.45%.
With CC(=O)c1ccc(OCCN2CCOCC2)cc1 the “activity change, negative = inhibition” value was 5.68%.
With CCCn1c(N)c(C(=O)CSc2nnc3n2CCCCC3)c(=O)[nH]c1=O the “activity change, negative = inhibition” value was 3.94%.
Also: nearly all actives have a fitted effect of over 55% in size.
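For activity change, negative = inhibition in this document: plate controls were vehicle for no effect and reference inhibitor for full effect.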
Potency is read from the fitted curve at half-maximal effect.
